# Shown are actives, neighbours in structure and some others; about 27% of the full set was active somewhere.
# CYP2C19 act = activators of human cytochrome P450 2C19; AID 1025; activation factor at 5 µM; recombinant CYP2C19, luciferin-H EGE luminescence; stronger effect = higher value; 0 = fully inhibited enzyme, 1 = untreated enzyme; 96,000 tested, under 10 active; P33261;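 active means activation factor of at least 2 at 5 µM in the primary screen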;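 further: 0 = wells with 2.5 mM tranylcypromine and 1 = vehicle-only wells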
# CYP2C9 inhib = inhibitors of human CYP2C9. CYP2C9 Supersomes, luciferin-H conversion, luminescence. inhibition, % at 5 µM. 96,000 tested, 20% active. AID 777;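 active means blocking of liver enzyme CYP2C9 beyond about 50% at 5 µM, limit read from the data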
# CYP2C9 activ = increases human cytochrome P450 2C9 activity | AID 1024 | P11712 | activation factor at 5 µM | recombinant CYP2C9, luciferin-H conversion, luminescence; stronger effect = higher value; factor 1 = untreated enzyme, 0 = blocked | 96,000 tested, 1.4% active;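 active means activation factor of 2 or more for CYP2C9 at a 5 µM dose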;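 further: 0 = sulfaphenazole-blocked wells and 1 = vehicle-only wells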
# CYP2C19 inhib = human CYP2C19 inhibition; CYP2C19 Supersomes, luciferin-H EGE luminescence, 30 min; 96,000 tested, 21% active; P33261; AID 778; inhibition, % at 5 µM;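 active means CYP2C19 inhibition above a set limit at 5 µM in the primary screen, cut at about 50% in these data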;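 further: plate controls were negative control wells for no effect and 2.5 mM tranylcypromine positive control for full effect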
# Cav3 T inh = human Cav3.2 channel inhibition, primary screen; O95180; Cav3.2-expressing cells, Fluo-4 calcium fluorescence FDSS; stronger effect = lower value; B-score at 10 µM; 100,000 tested, 4% active; AID 449739;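 active means single-dose well whose peak fluorescence ratio is a statistical outlier from its plate by either plate-standardised score or position-corrected B-score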
# * hit, by the source's call; x = not tested or not shown.
SMILES,CYP2C19 act,CYP2C9 inhib,CYP2C9 activ,CYP2C19 inhib,Cav3 T inh
Cc1cccc(S(=O)(=O)c2c(N)n(Cc3ccco3)c3nc4ccccc4nc23)c1,0.1,95.9*,0,90.8*,-2.5
COC(=O)C(Cc1ccc(OC(=O)c2ccc(C)cc2)cc1)N1Cc2ccccc2C1=O (stereo unspecified),0.7,50.4*,0.5,28.5,0.479
NCCN1CCN(CCN)CC1,1.1,7.1,0.9,-14.8,-0.00616
CC(C)OCCCNc1ncc2c(n1)CC(c1ccc(N(C)C)cc1)CC2=O (stereo unspecified),0.7,45.3,0.5,33.9,0.00834
N#C/C(=C\c1ccc[nH]1)S(=O)(=O)c1ccccc1,0.5,-445.8,5.5*,46.7,-2.52
Cc1cc2cc(C=O)c(Cl)nc2cc1C,0.9,7.1,0.9,6.4,-5.89*
Cc1ccc(NC(=S)NNC(=O)c2ccccc2OC(F)F)cc1,0.8,55.9*,0.4,23.1,x
CCC(C)(C)n1nnnc1C(c1cc2ccc(C)cc2[nH]c1=O)N(Cc1cccnc1)Cc1ccco1 (stereo unspecified),0,88.9*,0.1,99.0*,-2.17
CCCCN(CC)CCNS(=O)(=O)c1ccc2c(c1)oc(=O)n2C,1,0.1,1,2.2,0.171
COC(=O)c1ccccc1NC(=O)CN1CCC(C(=O)c2ccc3c(c2)OCCO3)CC1,0.2,78.5*,0.2,80.8*,0.0276
C#CCOc1c(Br)cc(/C=N\NC(=O)CN2CCOCC2)cc1OCC,0.7,58.8*,0.4,31.2,-0.0453
CCOc1ccc(-n2c(SCc3ccc(C#N)cc3)nnc2-c2cccnc2)cc1,0.7,23.0,0.8,29.9,-6.8*
Cc1nnc2c3cnn(-c4ccc(Cl)cc4)c3ncn12,0.9,-9.0,1.1,8.9,x
O=C(NCc1cccc(Br)c1)c1cc(-c2ccccc2)nn1CC1CC(c2cccc([N+](=O)[O-])c2)=NO1 (stereo unspecified),x,x,x,x,-1.83
COc1ccc2[nH]c(=O)c(CN(CCCN3CCOCC3)C(=O)NCc3ccccc3)cc2c1,1.1,-1.2,1,-7.6,-0.503
CCOc1ccc(NC(=O)CN2CCN(CC(=O)Nc3ccc(C(=O)OC)cc3)CC2)cc1,1,7.1,0.9,-1.0,0.0128
CCC(=O)n1nc(-c2ccccc2)nc1NCc1ccccc1,0.8,15.6,0.8,16.1,-1.36
CCn1cc(C(=O)NCc2cccc(F)c2)c(=O)c2cc(F)c(N3CCN(C(=O)c4ccco4)CC3)cc21,0.6,83.9*,0.2,41.3,2.41
CC(C)NS(=O)(=O)c1ccc(CCC(=O)Nc2cc(Cl)ccc2Oc2ccccc2)cc1,0.6,67.2*,0.3,45.0,x
COc1ccc(-c2ccc3oc(-c4ccsc4)cc3c2)cc1,x,x,x,x,-0.00961
c1csc(-c2csc(-c3cccs3)n2)c1,1.1,-0.6,1,-7.1,1.28
O=C(CCSc1ccccc1)N1CCN(C(=O)c2ccco2)CC1,0.7,20.1,0.8,25.4,0.432
CCCOc1cc(C)c(Cl)cc1S(=O)(=O)N(CC)CC,x,x,x,x,-3.84*
CCc1ccc(NC(=O)CCn2c(=O)oc3ccccc32)cc1,0.8,57.6*,0.4,23.5,-2.33
CCC(=O)n1nc(-c2cccnc2)nc1NCc1ccc(OC)cc1,0.3,61.4*,0.4,72.9*,0.711
SMILES,CYP2C19 act,CYP2C9 inhib,CYP2C9 activ,CYP2C19 inhib,Cav3 T inh
CCOC(=O)NCCc1c(C)nc2c(c(C)nn2C(C)(C)C)c1C,0.8,33.7,0.7,24.2,-0.988
Nc1ccc(N2CCN(C(=O)c3cccs3)CC2)cc1,0,70.7*,0.3,97.3*,-0.00921
Cc1ccc(NC(=O)N(C2=NCC(C)S2)c2ccccc2)cc1 (stereo unspecified),x,x,x,x,-1.86
COC(=O)c1ccc(CSc2nnc3c(Cl)cc(Cl)cn23)o1,0.2,3.3,1,81.5*,-1.21
COc1ccc(CN2CCN(C(=O)CC(C)C)CC2)cc1OC,1,-37.1,1.4,-2.2,0.406
CCn1c2ccccc2c2nnc(SCC(=O)c3ccccc3)nc21,0.6,-3.6,1,35.5,0.107
O=C(NCC(c1cccnc1)N1CCN(c2ccc(F)cc2)CC1)c1ccc2c(c1)OCO2 (stereo unspecified),0.4,80.5*,0.2,63.6*,0.198
O=C(NN1c2ccccc2CCc2ccccc21)c1ccccc1Br,0.7,20.0,0.8,26.4,-1.75
CCOc1ccc(C2C(C#N)=C(N)SC(N)=C2C#N)cc1OC,0.5,91.4*,0.1,54.2*,-0.147
CC(C)NC(=O)CN1C(=O)NC(CCc2ccccc2)C1=O (stereo unspecified),0.9,6.5,0.9,11.7,0.00882
CCOc1ccc(CNC(=O)CCCOc2cc(=O)n(C)c3ccccc23)cc1,0.3,78.0*,0.2,69.4*,x
CCN(CC)S(=O)(=O)c1ccc(C(=O)Nc2cccc(C)c2)cc1,0.4,54.7*,0.5,55.3*,-1.58
O=C(Nc1nnc(COc2ccc(Cl)cc2)s1)c1ccc([N+](=O)[O-])cc1,1.1,-2.5,1,-13.9,-0.0518
COCCCn1c(SCC(=O)Nc2nnc(C)s2)nnc1-c1ccoc1C,0.9,81.9*,0.2,14.7,0.97
CC(=O)Nc1ccc(SC(C)C(=O)NC(N)=O)cc1 (stereo unspecified),1.2,17.6,0.8,-16.2,0.683
CCn1nc(NC(=O)c2ccncc2)c2cc3cccc(C)c3nc21,0.6,36.7,0.6,41.2,-0.224
COc1ccc(CCn2c(=N)c(C(=O)N3CCN(C)CC3)cc3c(=O)n4ccccc4nc32)cc1,0.3,38.6,0.6,72.0*,-0.828
Cc1cc(/C=N/n2cnnc2)c(C)n1-c1ccccc1,0,72.6*,0.3,100.0*,0.622
CCN(CC)S(=O)(=O)c1ccc2[nH]cc(C(=O)NCCCN3CCCCC3C)c(=O)c2c1 (stereo unspecified),1,9.9,0.9,-3.4,-0.223
COc1ccccc1N(CCC#N)C(=O)CSc1nc(-c2ccccc2)cn1N,0.3,21.0,0.8,74.7*,0.571
CCCOc1ccc([N+](=O)[O-])cc1C1NC(=S)NC(c2ccccc2)=C1C(=O)OCC (stereo unspecified),0.8,66.9*,0.3,20.4,-2.49
Cc1ccccc1-c1noc(N)c1C#N,0.9,43.1,0.6,7.4,0.0189
Cc1cc(C)c2c3c(sc2n1)C(=O)N(Cc1ccccc1)CC(=O)N3,0.7,10.0,0.9,30.0,0.467
COc1cccc(N(C(=O)Cn2nnc(-c3ccc(C)cc3)n2)C(C(=O)NC(C)(C)C)c2c[nH]c3ccccc23)c1 (stereo unspecified),0.6,87.6*,0.1,40.4,-5.61*
Cc1oc(-c2ccccc2)cc1C(=O)Nc1cccc(C(=O)O)c1,1.1,-12.5,1.1,-12.5,-0.0641
CCOc1ccc(-c2nnc(-c3ccc(OC)cc3)o2)cc1,x,x,x,x,-0.474
Brc1nnc2n1-c1ccccc1Sc1ccccc1-2,x,x,x,x,-0.646
Cc1onc(-c2ccccc2Cl)c1C(=O)NCCN1CCOCC1,1,-9.2,1.1,-3.3,x
O=C1CCCC2=C1C(c1ccco1)Nc1ccc(C(=O)c3ccccc3)cc1N2 (stereo unspecified),0.7,31.5,0.7,34.3,-3.56*

# Compound activity as filed in PubChem.
